Experimental findings from PubChem BioAssay are described below.

SMILES strings stand for the structures. The source made the active and inactive calls. The rule behind the calls is not given here.

The target in this assay is Pantothenate synthetase (Mycobacterium tuberculosis (strain ATCC 25618 / H37Rv)) (UniProt P9WIL5). Kind of assay: Recombinant Mtb pantothenate synthetase (PanC) inhibitors, coupled enzyme, confirmatory (AID 375).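 Note: 0% = full reaction with vehicle and 100% = no enzyme background.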 The settings on record: coupled enzyme assay; at 10 µM, hits give high values.
Sequence of Pantothenate synthetase (Mycobacterium tuberculosis (strain ATCC 25618 / H37Rv)) (P9WIL5 whole entry, looked up): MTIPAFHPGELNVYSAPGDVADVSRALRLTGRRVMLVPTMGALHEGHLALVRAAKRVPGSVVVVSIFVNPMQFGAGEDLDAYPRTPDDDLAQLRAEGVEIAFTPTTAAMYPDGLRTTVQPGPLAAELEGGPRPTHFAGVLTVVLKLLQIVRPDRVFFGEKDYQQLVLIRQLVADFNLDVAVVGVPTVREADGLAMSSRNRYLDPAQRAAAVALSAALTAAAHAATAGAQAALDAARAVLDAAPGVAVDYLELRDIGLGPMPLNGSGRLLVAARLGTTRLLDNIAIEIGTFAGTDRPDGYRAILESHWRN
Usually inhibition stands for the drop in the measured response relative to a control, in per cent. As to `Cc1nn(C(=O)c2ccccc2)c2c1C(=O)CC(C)(C)C2`, the inhibition was 0% (inactive).

Turning to `COc1ccc(OC)c(-c2nnc(SCC(=O)NC3CCCCC3)o2)c1`, the inhibition was 0% (inactive).

In the case of `Cc1cccc(CC(=O)Nc2c3c(nn2-c2cccc(Cl)c2)CS(=O)C3)c1` (stereo not given), the inhibition was 2% (inactive).

With `Brc1cccc(-c2cnc3n2CCCCC3)c1`, the inhibition was 4% (inactive).

In the case of `COc1ccc(CCNS(=O)(=O)c2ccc3c(c2)OCCO3)cc1`, the inhibition is 0% (inactive).

Regarding `CS(=O)(=O)N(CC(=O)Nc1ccc2c(c1)OCO2)Cc1ccc(Cl)cc1`, the inhibition was 0% (inactive).

Take `Cc1ccc(-c2cc(C(=O)Nc3cc(C)on3)c3ccccc3n2)c(C)c1`: the inhibition is 0% (inactive).

Take `Cc1nc2ccccc2c(=O)n1NC(=O)c1c(O)c2c(n(CC(C)C)c1=O)CCCC2`: the inhibition is 0% (inactive).

For `CCCCc1nc2ccccc2n2cc3c(=O)n(C)c(=O)n(C)c3c12`, the inhibition is 0% (inactive).

`CC(C)CC(=O)Nc1ccccc1-c1nnn(CC(=O)N2CCOCC2)n1`: the inhibition was 0% (inactive).

Consider `O=C(CN1C(=O)c2ccccc2S1(=O)=O)NCc1ccccn1`, for which the inhibition was 0% (inactive).

As to `CC1(C)CC(=O)c2cnc(NC(=O)Cc3ccc(Cl)cc3)nc2C1`, the inhibition is 0% (inactive).

Consider `Cc1nc2sc(C#N)c(N)c2c2c1CCCC2`, for which the inhibition was 2% (inactive).

In the case of `O=C(O)c1[nH]nc2c1COc1ccccc1-2`, the inhibition is 6% (inactive).

Take `Cc1cccc(N2CCN(C(=O)CCn3c(=S)[nH]c4cc5c(cc4c3=O)OCO5)CC2C)c1` (stereo not given): the inhibition is 9% (inactive).

In the case of `Cc1cc(NC(=O)CSc2nnc(COc3cccc(C)c3C)n2Cc2ccco2)no1`, the inhibition is 0% (inactive).

For the molecule `COC(=O)c1oc2ccc(Br)cc2c1NC(C)=O`, the inhibition is 0% (inactive).

Turning to `Cc1nc2ccc(Br)cn2c1NC(C)(C)C`, the inhibition was 0% (inactive).

As to `CN1CCN(c2nc(-c3ccncc3)nc3ccccc23)CC1`, the inhibition was 0% (inactive).

Regarding `CCCCCC1CC(CC#CCN2CCOCC2)C(=O)O1` (stereo not given), the inhibition was 7% (inactive).

As to `CCOC(OCC)P(=O)(C(C)C)C(C)C`, the inhibition is 0% (inactive).

As for `O=c1oc2c3c4c(cc2cc1-c1nc2ccccc2[nH]1)CCCN4CCC3`, the inhibition is 4% (inactive).

With `CCc1nc(N)nc(N)c1-c1ccc(Cl)cc1`, the inhibition was 0% (inactive).

Take `CC1(CC(=O)O)C(=O)N=C2C=CC=CN21` (stereo not given): the inhibition is 0% (inactive).

On to `CCCn1c(=O)c2ccccc2n2c(SCc3cc(=O)n4ccsc4n3)nnc12`, for which the inhibition is 0% (inactive).

Take `Nc1nc2c(ncn2COCCO)c(=O)[nH]1`: the inhibition is 0% (inactive).

Turning to `O=c1[nH]c(N2CCCCC2)nc2c1CCCC2`, the inhibition is 0% (inactive).

As to `COc1ccc(C(C)(C)C)cc1NC(=O)Nc1ccc2c(c1)OCO2`, the inhibition is 5% (inactive).

Consider `OC(CCCN1CCC(O)(c2ccc(Cl)cc2)CC1)c1ccc(F)cc1` (stereo not given), for which the inhibition was 5% (inactive).

As for `COc1cc(SC)ccc1C(=O)Nc1ccccc1C#N`, the inhibition is 0% (inactive).

Take `COC(=O)CCC(=O)Nc1cccc(Cl)c1`: the inhibition is 0% (inactive).

For `CN(C(=O)c1cc2sccc2n1C)C1CCCCC1`, the inhibition was 6% (inactive).

`Cc1cccc(N2CCN(C(=O)c3cc4ccccc4oc3=O)CC2)c1C`: the inhibition was 0% (inactive).

`Cc1cc(C)c2c(n1)nn1c(N3CCN(c4cccc(Cl)c4)CC3)cc(C)nc21`: the inhibition is 5% (inactive).

On to `O=C(Cn1nc(Cc2cccnc2)c2ccccc2c1=O)Nc1ccc2c(c1)OCO2`, for which the inhibition is 0% (inactive).

As for `CCC(C)(C(=O)NC1CCCCC1)N(Cc1ccco1)C(=O)c1cnccn1` (stereo not given), the inhibition is 3% (inactive).

For `Oc1c(Cl)cc(Cl)c2c1NCCC2`, the inhibition is 1% (inactive).

With `CN(C)c1ccc(C(=O)OCC(=O)NC2CCCCC2)cc1`, the inhibition is 0% (inactive).

In the case of `COC(=O)c1ccc(Oc2nc(NC(C)C)nc(N(C)C)n2)cc1`, the inhibition was 1% (inactive).

In the case of `Cc1ccc(C)c(NS(=O)(=O)c2ccc(NC(=O)c3ccco3)cc2)c1`, the inhibition is 0% (inactive).
